Screening results (PubChem)
POLH inh: qHTS for Inhibitors of Polymerase Eta | DNA polymerase eta (Homo sapiens), Q9Y253 | recombinant Pol eta, fluorescent DNA replication assay | Potency, µM (series often up to 114 µM), without a hit: top-dose activity change, negative = inhibition, most hits filed as inhibitors | 1.2% of 390,000 active | AID 588591, 2011; note: % is set by controls: 0 for no effect and ±100 for the full control effect
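Pol eta (10 nM) was preincubated with compounds for 15 min at room temperature, after which fluorescent replication substrate (50 nM final) was added to start the reaction. Fluorescence was read kinetically at 0 and 10 min.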
POLK inh: qHTS for Inhibitors of Polymerase Kappa; DNA polymerase kappa (Homo sapiens), Q9UBT6; purified Pol kappa, fluorescent DNA synthesis assay, 10 min; Potency, µM (top dose mostly 107 µM), without a hit: at the highest dose activity, negative = inhibition, most hits filed as inhibitors; 0.53% of 400,000 active; AID 588579, 2011; note: % is set by controls: 0 for no effect and ±100 for the full control effect
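Kinetic fluorescence readout at 0 and 10 min followed reaction start with substrate at 50 nM final. Beforehand, enzyme (10 nM Pol kappa) stood 15 min with compound at room temperature; buffer-only wells were negative controls.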
POLB inh: qHTS Assay for Inhibitors of DNA Polymerase Beta | P06746 | Pol beta primer extension/strand displacement, fluorescence kinetic | Potency, µM (doses to about 114 µM), for inactives: at the top dose activity change, negative = inhibition, most hits filed as inhibitors | 1.3% of 340,000 active; note: % is set by controls: 0 for no effect and ±100 for the full control effect
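Values derive from four-parameter Hill fits of normalized kinetic data: reads at 0 and 10 min following addition of 50 nM substrate to 10 nM Pol beta preincubated 15 min with compound.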
WRN helicase inh: qHTS for Inhibitors of WRN Helicase | Bifunctional 3'-5' exonuclease/ATP-dependent helicase WRN (Homo sapiens), Q14191 | WRN helicase unwinding, fluorescent forked duplex, kinetic | Potency, µM (series often up to 114 µM), for the others: at the highest dose activity change, negative = inhibition, actives largely listed as inhibitors | 0.46% of 360,000 active | AID 651768, 2012; note: % is set by controls: 0 for no effect and ±100 for the full control effect; nearly all actives have a fitted effect of over 55% in size
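WRN at 20 nM final was preincubated with compound for 15 min at room temperature; reaction started with 100 nM forked duplex oligonucleotide carrying fluorophore and quencher plus 2 mM ATP (final). Unwinding followed kinetically by red fluorescence (ex 525/em 598 nm).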
Pol iota inh: qHTS for Inhibitors of Polymerase Iota | DNA polymerase iota (Homo sapiens), Q9UNA4 | Pol iota fluorescent replication assay, 10 min | Potency, µM (top dose mostly 115 µM), for inactives: at the highest dose activity, negative = inhibition, most hits filed as inhibitors | 1% of 390,000 active | AID 588590, 2011
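Fluorescent replication assay read twice, at 0 min and 10 min after adding 50 nM (final) substrate. Enzyme (10 nM) and compounds were first incubated 15 min at room temperature; enzyme-free buffer wells were negative controls.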
FEN1 inhibitor: qHTS Assay for the Inhibitors of Human Flap endonuclease 1 (FEN1); P39748; Recombinant FEN1 flap cleavage, fluorescence, 15 min; Potency, µM (top dose mostly 114 µM), without a hit: top-dose activity change, negative = inhibition, hits mostly inhibitors; 0.35% of 390,000 active; AID 588795, 2011; note: % is set by controls: 0 for no effect and ±100 for the full control effect; nearly all actives have a fitted effect of over 65% in size
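Compounds are tested as a concentration series against 10 nM FEN1; after a 15 min room-temperature preincubation, 50 nM substrate starts cleavage, with plate reads at 0 and 15 min. Normalized responses are fitted by a Hill equation.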
PGK validate: qHTS for inhibitors of Phosphogylcerate Kinase: Hit Validation Screen; shares compounds with POLK inh; TbPGK coupled GAPDH assay, Kinase-Glo luminescence; Potency, µM (highest dose often 57.5 µM), inactives show at the top dose activity change, negative = inhibition, usual class: inhibitors; 79% of 500 active; note: % is set by controls: 0 for no effect and ±100 for the full control effect; nearly all actives have a fitted effect of over 65% in size
Pol iota confirm: qHTS for Inhibitors of Polymerase Iota: Confirmatory Assay for Cherry-picked Compounds; shares compounds with POLK inh; Pol iota primer extension, TAMRA/BHQ fluorescence; Potency, µM, hits mostly inhibitors; 77% of 1,500 active
The depositor's hits bear a star; [ ] = another dose, or the depositor's remark. Only some compounds are listed: those with a hit (about 2.4% of all), similar ones and a draw of the others. Calls come from the whole dose curve; as a rule, active = well fitted curve in the direction sought with a large enough effect; inconclusive = small, poorly fitted or top-dose-only effect, or another doubt; inactive = no such curve, though single readings can be large; an effect the other way counts as inactive or inconclusive. Potency is the fitted concentration of half-maximal effect.

What do the screens show for `COc1cc2c(NC3CCN(C)CC3)nc(N3CCCN(C)CC3)nc2cc1OCCCCC(N)=O`?
POLK inh: -2%; Pol iota inh: -2%; FEN1 inhibitor: inconclusive

What do the screens show for `CCN(CC)S(=O)(=O)c1cccc(C(=O)N/N=C/c2ccc(O)c(O)c2O)c1`?
POLH inh: inconclusive; POLK inh: inconclusive; POLB inh: -2%; WRN helicase inh: 25µM*; Pol iota inh: inconclusive; FEN1 inhibitor: inconclusive; Pol iota confirm: inconclusive

Results for COc1ccc(-c2cc3nc(C)n(N)c(=O)c3s2)cc1 ?
POLH inh: -6%; POLK inh: -12%; POLB inh: -9%; WRN helicase inh: -5%; Pol iota inh: 10%; FEN1 inhibitor: -15%; PGK validate: 4.1µM*

What do the screens show for `COc1cc2nc(N3CCCCC3)nc(NC3CC3)c2cc1OC`?
POLK inh: -26%; Pol iota inh: 2%; FEN1 inhibitor: inconclusive

Results for O=C(CSC1=NC(=O)C(c2ccccc2)C(=O)N1)Nc1ccccc1Cl (stereo not drawn) ?
POLH inh: -6%; POLK inh: -15%; POLB inh: 0%; WRN helicase inh: -27%; Pol iota inh: -12%; FEN1 inhibitor: -2%

What do the screens show for `CCOC(=O)C1=C(C)NC2=C(C(=O)C(C(=O)OCC)C(c3ccco3)C2)C1c1ccccc1C` (stereo not drawn)?
POLK inh: -20%; Pol iota inh: inconclusive; FEN1 inhibitor: -6%

Results for Cc1ncc(CO)c2c1Oc1nc(-c3ccccc3)nc(SCC(=O)Nc3cccc(O)c3)c1C2 ?
POLH inh: inconclusive; POLK inh: -17%; POLB inh: 3%; WRN helicase inh: -15%; Pol iota inh: inconclusive; FEN1 inhibitor: 5%

How did Cc1cc(=O)[nH]c(N/N=C/c2ccc(OC(=O)c3ccco3)cc2)n1 do in these assays?
POLH inh: 50µM*; POLK inh: 9%; POLB inh: -9%; WRN helicase inh: inconclusive; Pol iota inh: 14%; FEN1 inhibitor: -34%; Pol iota confirm: inconclusive

Results for N/C(=N\OC(=O)c1ccccc1)c1ccccn1 ?
POLH inh: -19%; POLK inh: -1%; POLB inh: 21%; WRN helicase inh: 3%; Pol iota inh: 9%; FEN1 inhibitor: 0%; PGK validate: 10µM*

What do the screens show for `COc1ccc(-c2nc3sc(CCNC(=O)C(=O)Nc4cccc(NC(C)=O)c4)c(C)n3n2)cc1`?
POLH inh: inconclusive; POLK inh: -1%[60.1 µM]; POLB inh: 13µM*; Pol iota inh: 4%; FEN1 inhibitor: 2%; Pol iota confirm: inconclusive

How did Cc1cc(C)cc(C(=O)Oc2coc(CSc3nnc(NC(=O)C4CC4)s3)cc2=O)c1 do in these assays?
POLH inh: inconclusive; POLK inh: -7%; POLB inh: 0%; WRN helicase inh: -11%; Pol iota inh: inconclusive; FEN1 inhibitor: 1%

What do the screens show for `O=C1Nc2cc3c(cc2C1=O)sc1ccccc13`?
POLH inh: 45µM*; POLK inh: inconclusive; POLB inh: 40µM*; WRN helicase inh: 45µM*; Pol iota inh: 32µM*; FEN1 inhibitor: inconclusive; Pol iota confirm: inconclusive

What do the screens show for `COc1ccc(/C=c2\[nH]c(=O)/c(=C/c3ccc(OC)c(OC)c3)[nH]c2=O)cc1OC`?
POLK inh: -8%; Pol iota inh: 11%; FEN1 inhibitor: -9%

What do the screens show for `Cc1ccc(NC(=O)CS(=O)CC(=O)Nc2ccc(N3CCOCC3)cc2)cc1Cl` (stereo not drawn)?
POLH inh: inconclusive; POLK inh: inconclusive; POLB inh: 25µM*; WRN helicase inh: -35%; Pol iota inh: 18µM*; FEN1 inhibitor: inconclusive; Pol iota confirm: inconclusive

Results for COc1ccc(C2CC(c3ccccc3)Oc3cc(OC)ccc32)cc1 (stereo not drawn) ?
POLK inh: -10%; Pol iota inh: inconclusive; FEN1 inhibitor: inconclusive

How did Cc1nc2ccc(N)cc2c(=O)n1Cc1ccc(Cl)cc1 do in these assays?
POLH inh: 4%; POLK inh: -17%; POLB inh: -8%; WRN helicase inh: -17%; Pol iota inh: 12%; FEN1 inhibitor: 2%

Results for O=C(NC1CCCCC1)[C@@H]1CC=C[C@@H]2CCN(Cc3ccc(Cl)c(Cl)c3)C(=O)[C@@H]21 ?
POLK inh: -9%; Pol iota inh: -8%; FEN1 inhibitor: 15%

What do the screens show for `Cc1ccc(C(=O)Nc2sc3c(c2C(=O)O)CCCC3)o1`?
POLH inh: -13%; POLK inh: 4%; POLB inh: -11%; WRN helicase inh: -1%; Pol iota inh: 10%; FEN1 inhibitor: 13%

Results for Cc1ccc(Cl)cc1NC(=O)Nc1cn(CC(C)C)c(=O)c2ccccc12 ?
POLH inh: 22µM*; POLK inh: -22%; POLB inh: 7%; Pol iota inh: inconclusive; FEN1 inhibitor: 8%; PGK validate: 3%

What do the screens show for `CC(=O)N1CCC2(CC1)CN(C(c1ccccc1)c1ccccc1)C2`?
POLK inh: -2%[60.1 µM]

What do the screens show for `CCOc1ccc(-c2c(C(=O)N/N=C/c3cccnc3)nnn2-c2nonc2N)cc1`?
POLH inh: inconclusive; POLK inh: inconclusive; POLB inh: inconclusive; WRN helicase inh: 7%; Pol iota inh: 22µM*; FEN1 inhibitor: -6%; Pol iota confirm: inconclusive

Results for Nc1ccc(N2CCCCC2)c2nonc12 ?
POLH inh: 35µM*; POLK inh: -6%; POLB inh: 9%; WRN helicase inh: inconclusive; Pol iota inh: inconclusive; FEN1 inhibitor: inconclusive; Pol iota confirm: inconclusive
